# PubChem BioAssay
# The source made the active and inactive calls.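 Rule for the calls, unless noted: active = fluorescence slope after compound addition differing from the mean of all screened samples at 99.7% confidence, in either direction; inactive = the rest.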
# Key:
# [1] = inhibitors of TNFa-induced NFkB p65 translocation, primary screen, imaging, HUVEC, MLSMR starter and 10KST1 sets (AID 438;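 active = inhibition above 20% together with a positive visual image hit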;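 note: compound added about 3h40 before a 20 min TNFalpha stimulation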;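 for inhibition: signal is the nuclear over cytoplasmic p65 intensity ratio per well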); conditions: HUVEC TNFa-induced p65 nuclear translocation; cell count: measured here: nuclei count (cytotoxicity indicator), at 2.08 µM; inhibition: at 2 µM, stronger effect = higher value, 0% TNFa-plus-vehicle, 100% no-TNFa wells
# [2] = inhibitors of mutant huntingtin aggregation, primary screen, imaging, exon1htt(103Q)mCFP cells, high-content imaging (AID 483;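 active = visual image review flags a hit and inhibition of aggregation exceeds 20%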;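 note: compound exposure lasted 3 days before fixation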;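 for nuclei count: percent of the per-plate median nuclei count of sample wells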); conditions: exon1htt(103Q)mCFP cell line, aggregate imaging, at 2 µM; inhibition of aggregation: stronger effect = higher value; nuclei count: measured here: cell count, toxicity
# [3] = inhibitors of E-selectin induction by TNFa, primary screen, imaging, HUVEC, immunofluorescence, MLSMR starter and 10KST1 sets (AID 487;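 active = visually confirmed hit in the image check and inhibition above 20%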;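 for inhibition: signal is fraction of cell area covered by stained E-selectin grains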;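 for nuclei count: 100% = median nuclei count of all wells on the same plate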); conditions: HUVEC TNFalpha-induced E-selectin immunofluorescence imaging, at 2 µM; inhibition: stronger effect = higher value; nuclei count: measured here: cell number, toxicity
# [4] = target: Voltage-gated potassium channel subunit beta-2 (Rattus norvegicus) (UniProt P62483); assay: KvBeta enzyme negative modulators, primary screen, biochemical, NADPH fluorescence (AID 622;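 active = fluorescence slope higher than the sample average by over 3 SD, cut at about -0.22 in these data, passing the limit was not always enough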;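 note: slope of raw intensity against log time taken from 70 to 1610 s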); conditions: recombinant KvBeta, 4-cyanobenzaldehyde reduction, at 10 µM, stronger effect = higher value
# [5] = target: Voltage-gated potassium channel subunit beta-2 (Rattus norvegicus) (UniProt P62483); assay: KvBeta positive modulators, primary screen, biochemical, NADPH fluorescence (AID 623;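 active = NADPH fluorescence slope more negative than the mean of all samples by about 3 SD, 99.7% confidence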;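 note: fluorescence intensity change per second fitted from 20 to 320 s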); conditions: Recombinant KvBeta, NADPH fluorescence decrease slope, 10 min; at 10 µM; stronger effect = lower value
# [6] = target: Alpha-2C adrenergic receptor (Homo sapiens) (UniProt P18825); assay: modulators of alpha2C/GIRK thallium flux, primary screen, cell-based, HEK293 alpha2C/GIRK1/2 (AID 624); conditions: thallium flux BTC fluorescence, at 10 µM, actives lie on both sides;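 note: slope of fluorescence ratio to pre-addition baseline per second over 15 to 24 s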
# [7] = inhibitors of Sendai virus-induced IRF3 signaling, primary screen, TLR/RLR signaling modifier project, cell-based, Sendai virus stimulus, luciferase, 10K MLSCN set (AID 602276;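 active = inhibition at or above 50% at 10 µM; inactive = inhibition below 50%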;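 note: firefly luciferase from ISG56 promoter only with Renilla not read in this screen; 0% = Sendai virus plus DMSO and 100% = medium plus DMSO without virus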); conditions: HEK293 RL24 IRF3 luciferase reporter, at 10 µM, stronger effect = higher value
# [8] = inhibitors of poly I:C-induced TLR3 signaling, primary screen, cell-based, poly I:C stimulus, luciferase, 10K MLSCN set (AID 602277;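 active = inhibition of the reporter signal at or above 50%; inactive = inhibition below 50%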); conditions: HEK293-TLR3 RL24 IRF3 luciferase reporter, at 10 µM, stronger effect = higher value
# Sequence of Voltage-gated potassium channel subunit beta-2 (Rattus norvegicus) (P62483 whole entry, looked up): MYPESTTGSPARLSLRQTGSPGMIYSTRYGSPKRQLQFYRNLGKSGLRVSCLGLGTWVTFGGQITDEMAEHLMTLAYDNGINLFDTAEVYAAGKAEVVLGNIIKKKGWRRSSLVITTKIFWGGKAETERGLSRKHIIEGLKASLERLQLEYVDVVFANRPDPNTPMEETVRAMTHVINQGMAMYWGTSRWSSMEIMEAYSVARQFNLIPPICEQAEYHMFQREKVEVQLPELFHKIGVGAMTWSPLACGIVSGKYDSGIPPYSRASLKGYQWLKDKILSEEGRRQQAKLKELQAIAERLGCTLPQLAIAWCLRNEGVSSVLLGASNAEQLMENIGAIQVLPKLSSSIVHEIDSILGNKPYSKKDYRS
# Sequence of Alpha-2C adrenergic receptor (Homo sapiens) (P18825 whole entry, looked up): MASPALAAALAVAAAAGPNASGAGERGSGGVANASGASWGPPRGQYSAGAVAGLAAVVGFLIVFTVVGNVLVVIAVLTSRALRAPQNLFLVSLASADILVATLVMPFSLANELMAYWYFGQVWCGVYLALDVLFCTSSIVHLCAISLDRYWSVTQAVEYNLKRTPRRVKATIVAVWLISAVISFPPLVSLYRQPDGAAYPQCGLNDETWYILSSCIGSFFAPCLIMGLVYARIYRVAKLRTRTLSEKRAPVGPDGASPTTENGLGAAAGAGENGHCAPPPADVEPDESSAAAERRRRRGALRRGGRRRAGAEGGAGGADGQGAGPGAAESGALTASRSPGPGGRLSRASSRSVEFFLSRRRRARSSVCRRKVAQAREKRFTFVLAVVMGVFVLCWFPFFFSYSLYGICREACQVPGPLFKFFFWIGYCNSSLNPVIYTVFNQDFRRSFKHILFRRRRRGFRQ
compound,measurement,setting,value
Cc1ccc(C(C(=O)NC2CCCCC2)N2CCOCC2)cc1 (centres undefined),cell count,[1],674
same,inhibition,[1],-5.2% (inactive)
same,inhibition of aggregation,[2],-13% (inactive)
same,nuclei count,[2],114%
same,inhibition,[3],-41.7% (inactive)
same,nuclei count,[3],125%
same,fluorescence slope,[4],-0.468 (inactive)
same,NADPH fluorescence slope,[5],-0.000297 (inactive)
same,slope,[6],0.00526 (inactive)
same,inhibition,[7],-0.432% (inactive)
same,inhibition,[8],15.1% (inactive)
COc1ccc(S(=O)(=O)CCC(=O)O)cc1,cell count,[1],756
same,inhibition,[1],-2.2% (inactive)
same,inhibition of aggregation,[2],25.4% (inactive)
same,nuclei count,[2],126%
same,inhibition,[3],-47.5% (inactive)
same,nuclei count,[3],107%
same,fluorescence slope,[4],-0.603 (inactive)
same,NADPH fluorescence slope,[5],1.2e-05 (inactive)
same,slope,[6],0.00748 (inactive)
same,inhibition,[7],17% (inactive)
same,inhibition,[8],21.8% (inactive)
O=C(c1ccco1)N1CCN(S(=O)(=O)c2ccc3c(c2)CCN3C(=O)C2CCC2)CC1,cell count,[1],600
same,inhibition,[1],1.2% (inactive)
same,inhibition of aggregation,[2],22.2% (inactive)
same,nuclei count,[2],97%
same,inhibition,[3],-53.2% (inactive)
same,nuclei count,[3],115%
same,fluorescence slope,[4],-0.425 (inactive)
same,NADPH fluorescence slope,[5],-3.6e-06 (inactive)
same,slope,[6],0.00394 (inactive)
same,inhibition,[7],-18.7% (inactive)
same,inhibition,[8],-87.3% (inactive)
Cc1cc(=O)n(C)c(=O)n1CCCCCN1CCCC1,cell count,[1],655
same,inhibition,[1],2.2% (inactive)
same,inhibition of aggregation,[2],-3.3% (inactive)
same,nuclei count,[2],106%
same,inhibition,[3],-52% (inactive)
same,nuclei count,[3],102%
same,fluorescence slope,[4],-0.51 (inactive)
same,NADPH fluorescence slope,[5],-1.1e-05 (inactive)
same,slope,[6],0.00473 (inactive)
same,inhibition,[7],19.1% (inactive)
same,inhibition,[8],25.3% (inactive)
CCN(C(=O)c1cc(Cl)ccc1OC)C1CCCCC1,cell count,[1],303
same,inhibition,[1],4.5% (inactive)
same,inhibition of aggregation,[2],8.5% (inactive)
same,nuclei count,[2],109%
same,inhibition,[3],15.2% (inactive)
same,nuclei count,[3],113%
same,fluorescence slope,[4],-0.429 (inactive)
same,NADPH fluorescence slope,[5],-6.2e-05 (inactive)
same,slope,[6],0.00399 (inactive)
same,inhibition,[7],13.8% (inactive)
same,inhibition,[8],42% (inactive)
CC1=C(C(N)=O)C(c2ccncc2)n2nc(-c3ccccc3Cl)nc2N1 (centres undefined),cell count,[1],617
same,inhibition,[1],0% (inactive)
same,inhibition of aggregation,[2],5.7% (inactive)
same,nuclei count,[2],92.1%
same,inhibition,[3],-1.2% (inactive)
same,nuclei count,[3],109%
same,fluorescence slope,[4],-0.528 (inactive)
same,NADPH fluorescence slope,[5],-2.9e-05 (inactive)
same,slope,[6],0.00735 (inactive)
same,inhibition,[7],3.63% (inactive)
same,inhibition,[8],21.9% (inactive)
CC(=O)c1ccc(OCC(O)CN2CCN(CCO)CC2)cc1 (centres undefined),cell count,[1],605
same,inhibition,[1],-6.1% (inactive)
same,inhibition of aggregation,[2],-14.2% (inactive)
same,nuclei count,[2],104%
same,inhibition,[3],-19.7% (inactive)
same,nuclei count,[3],113%
same,fluorescence slope,[4],-0.549 (inactive)
same,NADPH fluorescence slope,[5],-2.9e-05 (inactive)
same,slope,[6],0.00738 (inactive)
same,inhibition,[7],13.3% (inactive)
same,inhibition,[8],40.3% (inactive)
O=C(Nc1nccs1)c1ccc(COc2ccccc2Br)o1,cell count,[1],694
same,inhibition,[1],-14.6% (inactive)
same,inhibition of aggregation,[2],-27.8% (inactive)
same,nuclei count,[2],111%
same,inhibition,[3],-85.8% (inactive)
same,nuclei count,[3],118%
same,fluorescence slope,[4],-0.487 (inactive)
same,NADPH fluorescence slope,[5],-5.4e-05 (inactive)
same,slope,[6],0.00542 (inactive)
same,inhibition,[7],21.2% (inactive)
same,inhibition,[8],-63.2% (inactive)
CN(C1CCCCC1)S(=O)(=O)c1ccc(NC(=O)c2ccco2)cc1,cell count,[1],301
same,inhibition,[1],2.8% (inactive)
same,inhibition of aggregation,[2],-6.6% (inactive)
same,nuclei count,[2],106%
same,inhibition,[3],-28.1% (inactive)
same,nuclei count,[3],112%
same,fluorescence slope,[4],-0.399 (inactive)
same,NADPH fluorescence slope,[5],-4.1e-05 (inactive)
same,slope,[6],0.00468 (inactive)
same,inhibition,[7],4.93% (inactive)
same,inhibition,[8],-6.73% (inactive)
CC(=O)Nc1cccc(NC(=O)c2oc3ccccc3c2C)c1,cell count,[1],343
same,inhibition,[1],-0.2% (inactive)
same,inhibition of aggregation,[2],0.5% (inactive)
same,nuclei count,[2],98.8%
same,inhibition,[3],-9.3% (inactive)
same,nuclei count,[3],112%
same,fluorescence slope,[4],-0.521 (inactive)
same,NADPH fluorescence slope,[5],1.6e-05 (inactive)
same,slope,[6],0.00572 (inactive)
same,inhibition,[7],-37.4% (inactive)
same,inhibition,[8],-104% (inactive)
CC(=O)NS(=O)(=O)c1ccc(NC(=O)c2ccccc2F)cc1,cell count,[1],515
same,inhibition,[1],-3.9% (inactive)
same,inhibition of aggregation,[2],23.5% (inactive)
same,nuclei count,[2],90.4%
same,inhibition,[3],31.9% (inactive)
same,nuclei count,[3],90.8%
same,fluorescence slope,[4],-0.383 (inactive)
same,NADPH fluorescence slope,[5],-3.8e-05 (inactive)
same,slope,[6],0.00586 (inactive)
same,inhibition,[7],6.18% (inactive)
same,inhibition,[8],8.62% (inactive)
CC(C)[C@H](NC(=O)OC(C)(C)C)c1nnc(SCc2cccc(F)c2)o1,cell count,[1],859
same,inhibition,[1],0% (inactive)
same,inhibition of aggregation,[2],15.1% (inactive)
same,nuclei count,[2],101%
same,inhibition,[3],-63.9% (inactive)
same,nuclei count,[3],122%
same,fluorescence slope,[4],-0.46 (inactive)
same,NADPH fluorescence slope,[5],-4.1e-06 (inactive)
same,slope,[6],0.00385 (inactive)
same,inhibition,[7],9.92% (inactive)
same,inhibition,[8],19.5% (inactive)
CC(=O)c1c(C)oc2ccc(NS(=O)(=O)c3ccc(O)c(C(=O)O)c3)cc12,cell count,[1],380
same,inhibition,[1],8.9% (inactive)
same,inhibition of aggregation,[2],-7.5% (inactive)
same,nuclei count,[2],108%
same,inhibition,[3],-5.6% (inactive)
same,nuclei count,[3],112%
same,fluorescence slope,[4],-0.576 (inactive)
same,NADPH fluorescence slope,[5],-2.5e-05 (inactive)
same,slope,[6],0.00663 (inactive)
same,inhibition,[7],7.79% (inactive)
same,inhibition,[8],19.3% (inactive)
COCCn1c(CN2CCN(c3cccc(Cl)c3)CC2)nc2c1c(=O)n(C)c(=O)n2C,cell count,[1],712
same,inhibition,[1],-6.3% (inactive)
same,inhibition of aggregation,[2],5.4% (inactive)
same,nuclei count,[2],99.5%
same,inhibition,[3],-24.9% (inactive)
same,nuclei count,[3],120%
same,fluorescence slope,[4],-0.582 (inactive)
same,NADPH fluorescence slope,[5],-4e-05 (inactive)
same,slope,[6],0.00601 (inactive)
same,inhibition,[7],12.7% (inactive)
same,inhibition,[8],15.3% (inactive)
